PAFAH2 inh: inhibitors of human PAFAH2 | AID 492956 | 340,000 tested, 0.99% active | Q99487 | inhibition, % at 3.39 µM | recombinant PAFAH2, FP-rhodamine activity probe, fluorescence polarization;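 active = inhibition above the mean over all tested compounds plus 3 SD, cut at about 30% in these data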;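 note: inhibitors block probe labeling of enzyme so polarization drops; 0% = enzyme with DMSO and 100% = wells lacking PAFAH2 protein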
PAFAH1B2 FP inh: PAFAH1B2 (human) inhibition; recombinant PAFAH1B2, FP-rhodamine activity probe, fluorescence polarization; AID 492953; 340,000 tested, 1.2% active; inhibition, % at 3.39 µM;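 active = inhibition above the mean of all tested compounds plus 3 SD, cut at about 24% in these data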;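 note: 0% = enzyme with DMSO and 100% = wells lacking PAFAH1B2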
PAFAH1B3 inh: inhibitors of human PAFAH1B3 | AID 492972 | 340,000 tested, 0.28% active | inhibition, % at 3.39 µM | Q15102 | recombinant PAFAH1B3, FP-rhodamine probe, fluorescence polarization;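 active = inhibition above the screen-wide average of all tested compounds plus 3 SD, cut at about 25% in these data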;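 note: 0% = enzyme with DMSO only and 100% = wells lacking PAFAH1B3 protein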
Target sequence (Q15102 whole entry, looked up): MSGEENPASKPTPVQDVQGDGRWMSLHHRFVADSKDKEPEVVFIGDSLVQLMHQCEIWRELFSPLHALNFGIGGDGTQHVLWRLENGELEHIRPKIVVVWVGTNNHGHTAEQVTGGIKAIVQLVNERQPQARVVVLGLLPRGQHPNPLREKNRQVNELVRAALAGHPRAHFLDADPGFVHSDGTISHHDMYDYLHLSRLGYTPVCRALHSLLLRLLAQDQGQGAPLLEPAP
DAGLB inh: blocks human DAGLB lipase activity. HEK293T DAGLB membrane lysate, EnzChek fluorogenic substrate. AID 504411. Q8NCG7. 340,000 tested, 0.059% active. inhibition, % at 5.17 µM; in the data active = inhibition above about 34%;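 note: 0% = enzyme with vehicle and 100% = wells lacking enzyme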
HTRA1 inh: blocks human HTRA1 serine peptidase | 340,000 tested, 0.5% active | recombinant HTRA1, FP-rhodamine activity-based probe, fluorescence polarization | Q92743 | AID 504803 | inhibition, % at 5.96 µM; in the data active = inhibition above about 36%;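 note: 0% = enzyme with DMSO and 100% = wells lacking enzyme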
pPAFAH FP inh: inhibitors of human plasma PAF acetylhydrolase (pPAFAH); recombinant pPAFAH, FP-rhodamine probe fluorescence polarization; inhibition, % at 3.39 µM; 330,000 tested, 1.5% active;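 active = inhibition above the mean inhibition across the screen plus 3 SD, cut at about 25% in these data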;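 note: inhibitors block binding of the rhodamine activity-based probe so polarization drops; 0% = enzyme with DMSO and 100% = wells lacking pPAFAH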
Target sequence (Q13093 whole entry, looked up): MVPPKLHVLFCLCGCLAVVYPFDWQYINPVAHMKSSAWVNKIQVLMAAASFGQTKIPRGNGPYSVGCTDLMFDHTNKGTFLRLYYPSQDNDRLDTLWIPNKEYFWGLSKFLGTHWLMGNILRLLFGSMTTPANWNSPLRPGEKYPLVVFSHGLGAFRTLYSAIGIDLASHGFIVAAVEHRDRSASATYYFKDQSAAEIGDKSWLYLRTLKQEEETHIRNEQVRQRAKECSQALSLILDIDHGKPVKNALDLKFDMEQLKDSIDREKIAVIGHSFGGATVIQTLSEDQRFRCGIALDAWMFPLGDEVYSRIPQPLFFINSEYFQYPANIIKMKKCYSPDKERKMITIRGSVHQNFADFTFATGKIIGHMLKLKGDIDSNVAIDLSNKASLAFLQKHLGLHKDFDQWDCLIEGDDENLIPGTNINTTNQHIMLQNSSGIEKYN
PAFAH2 FP conf: confirmation of human PAFAH2 inhibitors; 2,300 tested, 65% active; shares compounds with PAFAH2 inh; inhibition, % at 3.39 µM; recombinant PAFAH2, FP-rhodamine activity probe, fluorescence polarization;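 active = mean inhibition over three repeats above a set limit taken from the earlier primary screen, cut at about 30% in these data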;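 note: inhibitor blocks binding of rhodamine activity probe so polarization falls; 0% = enzyme with DMSO and 100% = wells lacking PAFAH2 protein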
An asterisk follows results filed as active. In the library only some 2.8% were active in any assay of this set; here they are far more common.

`CN1C(=CC=C2C=C(I)C(=O)C(I)=C2)C(C)(C)c2ccccc21` gave PAFAH2 inh -333, PAFAH1B2 FP inh -248, PAFAH1B3 inh -386, DAGLB inh 7 and HTRA1 inh -182.
O=C(COC(=O)C12CC3CC(CC(C3)C1)C2)Nc1ccc(OC(F)F)cc1 was read as PAFAH2 inh 67*, PAFAH1B2 FP inh 5, PAFAH1B3 inh 9, DAGLB inh -8, HTRA1 inh -28, pPAFAH FP inh 24 and PAFAH2 FP conf 49*.
Screening O=C(OCC1CC(c2ccccc2)=NO1)c1ccco1 (stereo not given) returned PAFAH2 inh 33*, PAFAH1B2 FP inh -2, PAFAH1B3 inh 8, DAGLB inh -3, HTRA1 inh 0, pPAFAH FP inh -7 and PAFAH2 FP conf 24.
Nc1ccccc1-c1nc2ccccc2c(=O)o1 was read as PAFAH2 inh 30*, PAFAH1B2 FP inh 6, PAFAH1B3 inh 13, DAGLB inh -2, HTRA1 inh -28, pPAFAH FP inh -6 and PAFAH2 FP conf 21.
COc1ccc(C(C(=O)NCC2CCCO2)N(C(=O)Cn2nnc3ccccc32)c2ccccc2C(C)=O)cc1OC (stereo not given) was read as PAFAH2 inh -4, PAFAH1B2 FP inh -1, PAFAH1B3 inh 3, DAGLB inh 1, HTRA1 inh 5 and pPAFAH FP inh 7.
Screening CCOc1ccc(S(=O)(=O)NCCC(=O)NCC2(N3CCCCC3)CCCCC2)cc1 returned PAFAH2 inh -4, PAFAH1B2 FP inh 1, PAFAH1B3 inh 10, DAGLB inh 1, HTRA1 inh 0 and pPAFAH FP inh -3.
CCOc1ccccc1NC(=S)Nn1cnnc1 was read as PAFAH2 inh -2, PAFAH1B2 FP inh 0, PAFAH1B3 inh 3, DAGLB inh 0, HTRA1 inh 9 and pPAFAH FP inh 2.
CCOc1ccccc1NS(=O)(=O)c1ccc2c(c1)N(C)CCO2 was read as PAFAH2 inh 5, PAFAH1B2 FP inh 0, PAFAH1B3 inh -4, DAGLB inh -2, HTRA1 inh -1 and pPAFAH FP inh -2.
`COC(=O)C1SCC2C(=O)N(Cc3ccc(Cl)c(Cl)c3)CC(=O)N21` (stereo not given) gave PAFAH2 inh -5, PAFAH1B2 FP inh 0, PAFAH1B3 inh 0, DAGLB inh 2, HTRA1 inh -2 and pPAFAH FP inh 0.
For CCN(CC)S(=O)(=O)c1ccc(/C=C/C(=O)OCC(=O)NCc2ccc3c(c2)OCO3)cc1 the results were PAFAH2 inh 48*, PAFAH1B2 FP inh 4, PAFAH1B3 inh 4, DAGLB inh 0, HTRA1 inh -12, pPAFAH FP inh 14 and PAFAH2 FP conf 30*.
For COc1ccc2oc(C(=O)OCC(=O)NC3(C#N)CCCC3)c(C)c2c1 the results were PAFAH2 inh 53*, PAFAH1B2 FP inh -3, PAFAH1B3 inh 2, DAGLB inh 3, HTRA1 inh -2, pPAFAH FP inh 8 and PAFAH2 FP conf 38*.
Screening COc1ccccc1N1CCN(CC(=O)Nc2ccccc2C(=O)NC(C)c2ccccc2)CC1 (stereo not given) returned PAFAH2 inh -2, PAFAH1B2 FP inh -2, PAFAH1B3 inh 3, DAGLB inh -2, HTRA1 inh -2 and pPAFAH FP inh 6.
CC(=O)OCC1=C(C(=O)O)N2C(=O)C(NC(=O)c3ccc(COc4c(C)cccc4Cl)o3)C2SC1 (stereo not given) was read as PAFAH2 inh 43*, PAFAH1B2 FP inh -5, PAFAH1B3 inh -2, DAGLB inh 2, HTRA1 inh -16, pPAFAH FP inh 15 and PAFAH2 FP conf 41*.
O=C(Cc1ccc(Cl)c(Cl)c1)N1CCOCC1 was read as PAFAH2 inh 2, PAFAH1B2 FP inh 5, PAFAH1B3 inh 4, DAGLB inh -2, HTRA1 inh 0 and pPAFAH FP inh 3.
`O=C(c1cccs1)N1CCC(c2nc3c(nnn3Cc3ccccc3Cl)c(=O)[nH]2)CC1` gave PAFAH2 inh 7, PAFAH1B2 FP inh 3, PAFAH1B3 inh 7, DAGLB inh 3, HTRA1 inh -5 and pPAFAH FP inh 9.
For COc1cc(C(=O)O/N=C2/C=C(C)C(=O)C=C2C)cc(OC)c1OC the results were PAFAH2 inh 0, PAFAH1B2 FP inh 0, PAFAH1B3 inh 13, DAGLB inh 1, HTRA1 inh 2 and pPAFAH FP inh 6.
Screening COc1ccc(CCNC(=O)CN2C(=O)NC3(CCCCC3C)C2=O)cc1 (stereo not given) returned PAFAH2 inh -7, PAFAH1B2 FP inh -4, PAFAH1B3 inh 11, DAGLB inh 1, HTRA1 inh 1 and pPAFAH FP inh 4.
O=C(O)c1cc(N=Nc2c(O)ccc3ccccc23)cc(C(=O)O)c1 was read as PAFAH2 inh -14, PAFAH1B2 FP inh 10, PAFAH1B3 inh 6, DAGLB inh 3 and HTRA1 inh 6.
Screening O=C(COC(=O)c1ccco1)NCc1ccc(Cl)cc1Cl returned PAFAH2 inh 69*, PAFAH1B2 FP inh 4, PAFAH1B3 inh 7, DAGLB inh 1, HTRA1 inh -1, pPAFAH FP inh -3 and PAFAH2 FP conf 51*.
Screening Cc1ccc(C)c(S(=O)(=O)N(C)c2ccc(OC(=O)C3CCN(C(=O)Nc4ccccc4)CC3)cc2)c1 returned PAFAH2 inh 32*, PAFAH1B2 FP inh -1, PAFAH1B3 inh 4, DAGLB inh -5, HTRA1 inh -32 and PAFAH2 FP conf 17.
For COc1ccc(NC2CC(=O)N(c3cccc(C)c3)C2=O)cc1 (stereo not given) the results were PAFAH2 inh 47*, PAFAH1B2 FP inh 1, PAFAH1B3 inh 5, DAGLB inh 5, HTRA1 inh 6, pPAFAH FP inh 4 and PAFAH2 FP conf -2.
`CC(=O)Oc1ccc2c(=O)oc(-c3ccccc3C)nc2c1` gave PAFAH2 inh 25, PAFAH1B2 FP inh -1, PAFAH1B3 inh 12, DAGLB inh -7, HTRA1 inh -1 and pPAFAH FP inh -1.
`CC1Cc2ccccc2N1C(=O)COC(=O)c1ccc(N(C)C)cc1` (stereo not given) gave PAFAH2 inh 55*, PAFAH1B2 FP inh 5, PAFAH1B3 inh 6, DAGLB inh -3, HTRA1 inh 0, pPAFAH FP inh 1 and PAFAH2 FP conf 55*.
Screening Cc1ccc(C(=O)OCC(=O)NC2CCCC(C)C2C)cc1S(=O)(=O)N1CCCCC1 (stereo not given) returned PAFAH2 inh 39*, PAFAH1B2 FP inh 4, PAFAH1B3 inh 9, DAGLB inh -5, HTRA1 inh 0, pPAFAH FP inh 13 and PAFAH2 FP conf 16.
Screening O=C(COC(=O)c1ccc(F)cc1)NCCc1ccc(F)cc1 returned PAFAH2 inh 36*, PAFAH1B2 FP inh 2, PAFAH1B3 inh 1, DAGLB inh 2, HTRA1 inh 6, pPAFAH FP inh 10 and PAFAH2 FP conf 17.
CC(NC(=O)COC(=O)c1c[nH]c2ccccc12)c1ccccc1 (stereo not given) was read as PAFAH2 inh 55*, PAFAH1B2 FP inh 3, PAFAH1B3 inh -6, DAGLB inh 2, HTRA1 inh -8, pPAFAH FP inh 8 and PAFAH2 FP conf 52*.

Screening data deposited in PubChem by The Scripps Research Institute Molecular Screening Center.
